Assay outcomes as filed in PubChem BioAssay.
NPR1 antag: human Npr1 receptor antagonism; P16066; HEK293 hNpr1 GloSensor cGMP, ANP-stimulated luminescence; Potency, µM (titrated, usually from 46.3 µM), most hits filed as inhibitors; 76,000 compounds, 1.6% hits; AID 1347048; calls by dose curve; further: nearly all actives have a fitted effect of over 60% in size
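Compound pre-incubated 30 min at room temperature on GloSensor-loaded HEK293 cells stably carrying hNpr1 and the pGS-40F cGMP biosensor. Stimulation uses hNppA at 0.1 nM final; luminescence is taken at baseline and 20 min post-agonist.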
3T3 cytotox: kills NIH 3T3 cells; NIH 3T3 viability, CellTiter-Glo ATP luminescence, 48-72 h; Potency, µM (highest dose often 96.7 µM), hits mostly inhibitors; 94,000 compounds, 4.3% hits; AID 1345082; further: nearly all actives have a fitted effect of over 55% in size
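Mouse fibroblast NIH 3T3 cells, 400 per well, received compound via pintool and were incubated for 48 or 72 hr prior to CellTiter-Glo ATP luminescence measurement.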
Luciferase inh: inhibitors of firefly (Photinus pyralis) luciferase; purified P. pyralis luciferase, luminescence, biochemical; AID 1347043; 76,000 compounds, 2.5% hits; Potency, µM (top dose mostly 115 µM), hits mostly inhibitors; P08659; further: nearly all actives have a fitted effect of over 65% in size
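Luminescence read by CCD imager after adding enzyme (10nM final) to wells holding compound, titrated in qHTS. Substrates 10uM each D-luciferin and ATP; buffer 50mM Tris acetate pH 7.5, 10mM Mg acetate, Tween-20, BSA.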
GPT2 inh: GPT2 alanine aminotransferase inhibition | Q8TD30 | Recombinant GPT2, coupled pyruvate oxidase/HRP Amplex Red fluorescence | Potency, µM (top dose mostly 57.7 µM), hits mostly inhibitors | 100,000 compounds, 0.25% hits | AID 1671188; further: nearly all actives have a fitted effect of over 60% in size
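Fluorescence read-out: pyruvate from GPT2 turnover coupled to pyruvate oxidase, HRP and Amplex Red (0.2mM ThPP, 0.2U/mL PO and HRP, 50uM Amplex final). Substrates 250uM a-KG, 2mM L-alanine; enzyme 10ng/uL; 30 min RT.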
HEK cytotox: HEK 293 cell cytotoxicity; HEK 293 viability, ATP luminescence (CellTiter-Glo), 48-72 h; Potency, µM (titrated, usually from 115 µM), actives largely listed as inhibitors; 94,000 compounds, 6.6% hits; AID 1345083; further: nearly all actives have a fitted effect of over 60% in size
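Viability of HEK 293 cells, plated at 250 cells/well, was judged by cellular ATP after compound treatment for 48 or 72 hr. Luminescence was imaged 10 min after CellTiter-Glo addition at room temperature.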
NPR1 antag cnf: hNpr1 antagonism, confirmation assay. 1,400 compounds, 76% hits. Potency, µM (series often up to 57.6 µM), hits mostly inhibitors. HEK293 hNpr1 cGMP GloSensor luminescence, ANP-stimulated. shares compounds with NPR1 antag; calls by dose curve; further: nearly all actives have a fitted effect of over 70% in size
NPR2 antag: selectivity test of Npr1 antagonists against human Npr2 | shares compounds with NPR1 antag | HEK293 hNpr2 GloSensor cGMP luminescence, CNP-stimulated | Potency, µM (top dose mostly 57.6 µM), usual class: inhibitors | 1,400 compounds, 67% hits | AID 1347046; calls by dose curve; further: nearly all actives have a fitted effect of over 70% in size
FLuc inh counter: inhibits firefly luciferase, false Npr1 antagonist flag; shares compounds with NPR1 antag; purified FLuc enzyme, luminescence, Km substrate; Potency, µM (series often up to 57.6 µM), actives largely listed as inhibitors; 1,400 compounds, 0.7% hits
GloSensor cGMP: counter-screen for Npr1 antagonists: GloSensor control cell line; 1,400 compounds, 69% hits; shares compounds with NPR1 antag; HEK293 GloSensor cGMP, SNP-stimulated, luminescence; Potency, µM (top dose mostly 57.6 µM), hits mostly inhibitors; calls by dose curve; further: nearly all actives have a fitted effect of over 70% in size
Numbers stand for hits; n = inactive; u = inconclusive; x = not tested or not shown; [ ] = another dose, or the depositor's remark. Shown are actives, neighbours in structure and some others; about 10% of the full set was active somewhere. Unless noted, the call rests on the fitted dose curve; in most records, active means well fitted curve in the direction sought with a large enough effect; inconclusive means small, poorly fitted or top-dose-only effect, or another doubt; inactive means no such curve, though single readings can be large; an effect the other way counts as inactive or inconclusive.

SMILES	NPR1 antag	3T3 cytotox	Luciferase inh	GPT2 inh	HEK cytotox	NPR1 antag cnf	NPR2 antag	FLuc inh counter	GloSensor cGMP
CC1(COCC2CC2)COc2ccc(C(=O)Nc3cccnc3)cc2N1 (centres undefined)	u	n	u	u	u	n	n	n	n
COCCN1C(=O)CO[C@H]2CN(CCCc3ccccc3)C[C@H]21	14µM	u	n	n	u	16µM	20µM	n	13µM
COc1ccc(NC(=O)C2CCc3nnc(CN[S+](C)(=O)[O-])n32)cc1 (centres undefined)	x	n	x	n	n	x	x	x	x
COc1ccc(NC(=O)c2ccc3c(c2)NC(C)(CNc2ccccc2)CO3)cn1 (centres undefined)	35µM	u	n	n	45µM	40µM	u	n	u
O=C(c1ccc2nc[nH]c2c1)N1CCC(CO)(CCCc2ccccc2)CC1	11.2µM	n	n	n	25.1µM	24.3µM	24.3µM	n	21.7µM
Cc1nn(-c2ccccc2)c2c1C(C(C)C)N(C1CN([S+](=O)([O-])c3cccs3)C1)C2=O (centres undefined)	x	n	x	x	u	x	x	x	x
Cc1ccc(CNC(=O)N2CCCC(c3noc(COc4ccccc4)n3)C2)cc1 (centres undefined)	n	u	n	n	u	x	x	x	x
Cc1ccc(C2Cn3nnc(C(=O)N4CCC(C(=O)NCc5cccc(C)c5)CC4)c3CO2)cc1 (centres undefined)	n	n	u	n	n	x	x	x	x
COc1ccc(C)cc1NC(=O)Cn1c(N(C)Cc2ccccc2)nc(C)cc1=O	13µM	n	n	n	u	24µM	24µM	n	31µM
COc1cc(=O)n2c(c1C(=O)NCc1ccccc1Cl)CCCC2	n	n	n	n	n	x	x	x	x
COc1ccc(NC(=O)Cn2c(N(C)Cc3ccccc3)nc(C)cc2=O)cc1OC	4.5µM	u	n	n	u	6.9µM	11µM	n	7.7µM
COc1cccc(S(=O)(=O)N2CC(N(C3CCOCC3)S(C)(=O)=O)C2)c1	n	n	n	n	n	x	x	x	x
COc1ccc(-c2cnc([C@@H]3COCCN3Cc3ccc(C)cc3)[nH]2)cc1	n	u	n	n	u	x	x	x	x
Cc1ccc(CNC(=O)C2(CCO)CC23CCOCC3)o1 (centres undefined)	n	n	n	n	n	x	x	x	x
O=C(Cc1c[nH]c2ncc(-c3cccc(CO)c3)cc12)N1CCOCC1	n	u	n	n	u	x	x	x	x
O=C(NCCc1ccccc1F)c1ccc2nnc(Cc3ccc(Cl)cc3)n2c1	x	u	x	n	u	x	x	x	x
CCOc1cccc(CN2CC(Oc3ccc(-c4noc(COC)n4)cc3)C2)c1	u	u	n	n	u	x	x	x	x
CCC1=C(C(=O)OC)C(c2ccccc2F)N2C(CC(=O)N3CCCC3)=CSC2=N1 (centres undefined)	u	n	n	n	n	n	u	n	u
Cc1cc(=O)n(CC(=O)Nc2ccc(F)c(Cl)c2)c(N(C)Cc2ccccc2)n1	11µM	n	n	n	n	24µM	u	n	22µM
Cc1ccc(C(=O)N2CCC(N3C(=O)C4(CCCCC4)C3c3ccncc3)CC2)cc1 (centres undefined)	x	u	x	n	u	x	x	x	x
CC(C)Cn1c(=O)c(C(=O)N2CCCC2)nc2cccnc21	x	n	x	n	n	x	x	x	x
Cc1noc(C)c1CCC(=O)NC1CCCc2c1[nH]c1c(Cl)cccc21 (centres undefined)	n	35.5µM	n	n	u	u	u	n	u
COC(=O)[C@@H]1Cc2c([nH]c3ccccc23)[C@H]2C[C@@H](NCCCn3ccnc3)C[C@@H](c3ccccc3F)N21	n	7.1µM	n	n	u	n	n	n	n
